Data reported in PubChem BioAssay (NCI).
The panel holds about 79,000 compounds, 15% with a hit somewhere; the sample as a whole holds those more often. Calls of active or inactive are those of the source. Cut-off read from the data, not from the text of the source: active = growth inhibition above about 70%; inactive = the rest.

Columns and labels:
[1] = NCI Yeast Anticancer Drug Screen. Data for the rad52 strain (AID 147);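 note: 0% = growth of vehicle-treated control cultures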; settings: S. cerevisiae rad52 mutant growth inhibition, stronger effect = higher value
Summary of the method: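 DNA repair-defective yeast; compound exposure; growth scored against vehicle controls.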

[2] = NCI Yeast Anticancer Drug Screen. Data for the wt1 strain (AID 149);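 note: 0% = growth of vehicle-treated wt1 cultures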; settings: S. cerevisiae wt1 strain (SPY 50644) growth inhibition, stronger effect = higher value
Summary of the method: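 Each compound is tested on wt1 yeast and the loss of growth versus vehicle gives the inhibition value.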

[3] = NCI Yeast Anticancer Drug Screen. Data for the rad50EPP+ strain (AID 151);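 note: 0% = growth of vehicle-treated control cultures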; settings: S. cerevisiae rad50 mutant strain, stronger effect = higher value
Summary of the method: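 rad50EPP+ yeast treated with test compounds. Readout: growth vs vehicle control.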

[4] = NCI Yeast Anticancer Drug Screen. Data for the mgt1 strain (AID 153); settings: S. cerevisiae mgt1 mutant growth inhibition, stronger effect = higher value
Summary of the method: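 Growth inhibition relative to vehicle controls was scored for the mgt1 yeast strain after compound exposure.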

[5] = NCI Yeast Anticancer Drug Screen. Data for the rad50 strain (AID 155);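 note: 0% = growth of vehicle-only cultures of the same strain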; settings: S. cerevisiae rad50 strain growth inhibition, stronger effect = higher value
Summary of the method: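 Vehicle-treated cultures provide the reference for the growth inhibition reported for compound-exposed, repair-deficient yeast.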

[6] = NCI Yeast Anticancer Drug Screen. Data for the mec2-1 strain (AID 157); settings: S. cerevisiae mec2-1 strain, stronger effect = higher value
Summary of the method: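 Growth inhibition is read against vehicle-treated controls after compound exposure of the mec2-1 yeast strain, which is defective in DNA damage repair or cell cycle control.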

[7] = NCI Yeast Anticancer Drug Screen. Data for the rad14 strain (AID 159);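 note: 0% = growth of vehicle-treated control cultures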; settings: S. cerevisiae rad14 strain growth inhibition, stronger effect = higher value
Summary of the method: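 Inhibition of growth is reported for a repair-deficient yeast mutant following compound treatment, calculated relative to cultures that received vehicle.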

[8] = NCI Yeast Anticancer Drug Screen. Data for the sgs1 mgt1 strain (AID 161);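 note: 0% = growth of cultures given vehicle only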; settings: S. cerevisiae sgs1 mgt1 strain, stronger effect = higher value
Summary of the method: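 Percent growth inhibition was derived by comparing compound-exposed mutant yeast with vehicle-exposed cultures. The strain carries alterations in DNA damage repair.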

[9] = NCI Yeast Anticancer Drug Screen. Data for the CLN2oe strain (AID 163);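 note: 0% = growth of vehicle-only control cultures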; settings: S. cerevisiae CLN2oe strain, stronger effect = higher value
Summary of the method: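 Compound-treated yeast; growth vs vehicle ctrl = % inhibition. Genetically altered strain (cell-cycle control).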

[10] = NCI Yeast Anticancer Drug Screen. Data for the cln2 rad14 strain (AID 165);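 note: 0% = growth equal to vehicle treated cultures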; settings: S. cerevisiae cln2 rad14 strain, stronger effect = higher value
Summary of the method: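 Growth inhibition, relative to vehicle-treated controls, is the read-out. The test organism is a yeast strain with defined genetic alterations, cln2 rad14.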

[11] = NCI Yeast Anticancer Drug Screen. Data for the bub3 strain (AID 167); settings: S. cerevisiae bub3 mutant strain, stronger effect = higher value
Summary of the method: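 Mutant yeast screening strain plus compound; vehicle-treated cultures serve as the 0% inhibition reference.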

[12] = NCI Yeast Anticancer Drug Screen. Data for the wt2 strain (AID 169); settings: S. cerevisiae wt2 strain growth inhibition, stronger effect = higher value
Summary of the method: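 Compound exposure of yeast; growth compared with vehicle controls; inhibition reported.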

[13] = NCI Yeast Anticancer Drug Screen. Data for the mlh1 strain (AID 171);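 note: 0% = growth of vehicle-treated control cultures of the same strain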; settings: S. cerevisiae mlh1 strain growth inhibition, stronger effect = higher value
Summary of the method: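 Compounds are applied to a genetically altered yeast strain, and its growth is compared with that of vehicle-treated cultures to give percent inhibition.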

[14] = NCI Yeast Anticancer Drug Screen. Data for the sgs1 strain (AID 173);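 note: 0% = growth of vehicle-only control cultures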; settings: S. cerevisiae sgs1 mutant, stronger effect = higher value
Summary of the method: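 Compounds applied to genetically altered yeast; growth compared with vehicle-treated cultures to give % inhibition.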

[15] = NCI Yeast Anticancer Drug Screen. Data for the rad18 strain (AID 177); settings: S. cerevisiae rad18 mutant growth inhibition, stronger effect = higher value
Summary of the method: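 Compounds are applied to a repair-deficient yeast strain, and growth is compared with that of vehicle-treated cultures to give percent inhibition.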

[16] = NCI Yeast Anticancer Drug Screen. Data for the mlh1 rad18 strain (AID 175); settings: S. cerevisiae mlh1 rad18 strain growth inhibition, stronger effect = higher value
Summary of the method: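 Cells of a genetically altered yeast strain, deficient in DNA damage repair, were treated with compound. Their growth was then compared with that of vehicle-treated cultures to give inhibition.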

[17] = at 5.0 µM (retest, dose inferred, filed as 0.5)
[18] = at 50.0 µM (retest, dose inferred, filed as 5.0)

Measured: growth inhibition

O=[N+]([O-])c1cc(S(=O)(=O)F)ccc1Cl
inactive: [1]; at 1.2 µM 20% | [1]; at 3.7 µM 24% | [1]; at 11.0 µM 49% | [2]; at 1.2 µM 27% | [2]; at 3.7 µM 28% | [2]; at 11.0 µM 9% | [3]; at 1.2 µM 13% | [3]; at 3.7 µM 20% | [3]; at 11.0 µM 47% | [4]; at 1.2 µM 11% | [4]; at 3.7 µM 20% | [4]; at 11.0 µM 18% | [5]; at 1.2 µM 18% | [5]; at 3.7 µM 20% | [5]; [17] 51% | [5]; at 11.0 µM 38% | [5]; [18] 57% | [6]; at 1.2 µM 27% | [6]; at 3.7 µM 25% | [6]; [17] 50% | [6]; at 11.0 µM 35% | [6]; [18] 62% | [7]; at 1.2 µM 1% | [7]; at 3.7 µM -6% | [7]; at 11.0 µM 7% | [8]; [17] 11% | [9]; at 1.2 µM 26% | [9]; at 3.7 µM 20% | [9]; at 11.0 µM 39% | [10]; [17] 27% | [11]; at 1.2 µM -10% | [11]; at 3.7 µM -6% | [11]; [17] 39% | [11]; at 11.0 µM 1% | [12]; at 1.2 µM -11% | [12]; at 3.7 µM -4% | [12]; at 11.0 µM 17% | [13]; at 1.2 µM 15% | [13]; at 3.7 µM 19% | [13]; at 11.0 µM 29% | [14]; at 1.2 µM 6% | [14]; at 3.7 µM 13% | [14]; at 11.0 µM 50% | [15]; at 1.2 µM 4% | [15]; at 3.7 µM 15% | [15]; at 11.0 µM 30%
active: [1]; at 33.0 µM 94% | [1]; at 100.0 µM 98% | [2]; at 33.0 µM 93% | [2]; at 100.0 µM 99% | [3]; at 33.0 µM 82% | [3]; at 100.0 µM 99% | [4]; at 33.0 µM 93% | [4]; at 100.0 µM 99% | [5]; at 33.0 µM 94% | [5]; at 50.0 µM 92.5% | [5]; at 100.0 µM 100% | [6]; at 33.0 µM 95% | [6]; at 50.0 µM 94.5% | [6]; at 100.0 µM 100% | [7]; at 33.0 µM 94% | [7]; at 100.0 µM 99% | [8]; [18] 100% | [8]; at 50.0 µM 93.4% | [9]; at 33.0 µM 93% | [9]; at 100.0 µM 98% | [10]; [18] 100% | [10]; at 50.0 µM 92.4% | [11]; at 33.0 µM 90% | [11]; [18] 99% | [11]; at 50.0 µM 93.2% | [11]; at 100.0 µM 98% | [12]; at 33.0 µM 85% | [12]; at 100.0 µM 98% | [13]; at 33.0 µM 95% | [13]; at 100.0 µM 99% | [14]; at 33.0 µM 97% | [14]; at 100.0 µM 98% | [15]; at 33.0 µM 92% | [15]; at 100.0 µM 99%

O=P(Oc1ccc(Cl)cc1)(Oc1ccc(Cl)cc1)N1CC1
active: [5]; at 100.0 µM 79% | [7]; at 100.0 µM 90% | [14]; at 100.0 µM 92% | [16]; [18] 83%
inactive: [1]; at 1.2 µM -1% | [1]; at 3.7 µM 1% | [1]; at 11.0 µM 0% | [1]; at 33.0 µM 8% | [1]; at 100.0 µM 53% | [2]; at 1.2 µM -2% | [2]; at 3.7 µM -6% | [2]; at 11.0 µM -4% | [2]; at 33.0 µM -2% | [2]; at 100.0 µM 2% | [3]; at 1.2 µM -3% | [3]; at 3.7 µM -1% | [3]; at 11.0 µM 4% | [3]; at 33.0 µM 6% | [3]; at 100.0 µM -4% | [4]; at 1.2 µM -6% | [4]; at 3.7 µM -3% | [4]; at 11.0 µM -5% | [4]; at 33.0 µM -4% | [4]; at 100.0 µM 49% | [5]; at 1.2 µM 2% | [5]; at 3.7 µM 1% | [5]; [17] -9% | [5]; at 11.0 µM 2% | [5]; at 33.0 µM 8% | [5]; [18] 43% | [5]; at 50.0 µM 4.75% | [6]; at 1.2 µM -3% | [6]; at 3.7 µM -1% | [6]; [17] 4% | [6]; at 11.0 µM -2% | [6]; at 33.0 µM -1% | [6]; [18] 6% | [6]; at 50.0 µM 14.3% | [6]; at 100.0 µM 28% | [7]; at 1.2 µM 0% | [7]; at 3.7 µM 1% | [7]; at 11.0 µM 5% | [7]; at 33.0 µM 19% | [8]; [17] -10% | [8]; [18] 35% | [8]; at 50.0 µM 18.9% | [9]; at 1.2 µM -4% | [9]; at 3.7 µM -5% | [9]; at 11.0 µM 6% | [9]; at 33.0 µM 14% | [9]; at 100.0 µM 48% | [10]; [17] -17% | [10]; [18] 48% | [10]; at 50.0 µM 9.3% | [11]; at 1.2 µM -4% | [11]; at 3.7 µM -2% | [11]; [17] -23% | [11]; at 11.0 µM -5% | [11]; at 33.0 µM 2% | [11]; [18] 27% | [11]; at 50.0 µM 34.4% | [11]; at 100.0 µM 32% | [12]; at 1.2 µM -11% | [12]; at 3.7 µM -13% | [12]; at 11.0 µM -14% | [12]; at 33.0 µM -8% | [12]; at 100.0 µM 46% | [13]; at 1.2 µM -3% | [13]; at 3.7 µM -3% | [13]; at 11.0 µM -4% | [13]; at 33.0 µM 2% | [13]; at 100.0 µM 59% | [14]; at 1.2 µM -1% | [14]; at 3.7 µM -23% | [14]; at 11.0 µM 2% | [14]; at 33.0 µM 13% | [16]; [17] -8% | [16]; at 50.0 µM 32.1% | [15]; at 1.2 µM -5% | [15]; at 3.7 µM -1% | [15]; at 11.0 µM 0% | [15]; at 33.0 µM 3% | [15]; at 100.0 µM 47%

O=C(c1ccccc1)C1C(c2ccccc2[N+](=O)[O-])N1C1CCCCC1 (stereo not drawn)
active: [1]; at 33.0 µM 80% | [1]; at 100.0 µM 89% | [2]; at 100.0 µM 80% | [3]; at 33.0 µM 80% | [3]; at 100.0 µM 82% | [4]; at 100.0 µM 83% | [5]; at 33.0 µM 71% | [5]; [18] 72% | [5]; at 50.0 µM 96.9% | [5]; at 100.0 µM 84%
inactive: [1]; at 1.2 µM -1% | [1]; at 3.7 µM 7% | [1]; at 11.0 µM 30% | [2]; at 1.2 µM -1% | [2]; at 3.7 µM 1% | [2]; at 11.0 µM 8% | [2]; at 33.0 µM 41% | [3]; at 1.2 µM 5% | [3]; at 3.7 µM 19% | [3]; at 11.0 µM 48% | [4]; at 1.2 µM 1% | [4]; at 3.7 µM 2% | [4]; at 11.0 µM 10% | [4]; at 33.0 µM 52% | [5]; at 1.2 µM 2% | [5]; at 3.7 µM 3% | [5]; [17] -2% | [5]; at 11.0 µM 28% | [6]; at 1.2 µM 4% | [6]; at 3.7 µM 10%
